# Source: PubChem BioAssay AID588814 (The Scripps Research Institute Molecular Screening Center, 2011)
# Out of some 360,000 compounds screened, about 1,200 (0.33%) were called active. What follows is part of a selection rich in actives, with near analogues and random picks from the rest. A number with no mark means an inactive call.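 Rule for the calls: active = activation above the run's mean compound activation plus 3 SD (cut at about 16% in these data); inactive = the rest.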
# Molecular target: Muscarinic acetylcholine receptor M1 (Homo sapiens) (UniProt P11229)
# Sequence (P11229 whole entry, looked up): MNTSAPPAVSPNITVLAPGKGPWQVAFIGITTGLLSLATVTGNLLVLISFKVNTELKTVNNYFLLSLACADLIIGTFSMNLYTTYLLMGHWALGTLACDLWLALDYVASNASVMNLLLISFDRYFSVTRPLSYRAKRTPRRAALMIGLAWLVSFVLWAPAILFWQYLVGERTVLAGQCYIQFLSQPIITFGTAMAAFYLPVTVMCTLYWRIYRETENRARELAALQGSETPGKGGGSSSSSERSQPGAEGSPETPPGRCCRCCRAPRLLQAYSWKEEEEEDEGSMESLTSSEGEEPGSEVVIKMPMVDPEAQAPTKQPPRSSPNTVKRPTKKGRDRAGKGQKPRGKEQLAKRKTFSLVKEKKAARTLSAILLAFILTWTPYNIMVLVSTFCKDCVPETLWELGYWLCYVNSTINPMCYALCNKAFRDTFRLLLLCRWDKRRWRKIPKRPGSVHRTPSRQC
# Experiment: CHRM1 activation via calcium signal – Fluo-8 calcium fluorescence, CHO-K1 cells, HTS, primary screen (AID 588814);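 note: peak over basal fluorescence ratio within a 140 s kinetic read after compound addition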
# Details: CHO-K1 hM1, Fluo-8 calcium fluorescence, agonist mode; at 3 µM; stronger effect = higher value; 0% DMSO, 100% acetylcholine EC100
row,SMILES,activation
1,C[C@H]1CN([C@@H](C)CO)C(=O)c2cc(C3=CCCCC3)cnc2O[C@@H]1CN(C)C(=O)Cc1ccccc1,-6.56%
2,Cc1ccc(Cn2c(C)c3cnn(CC(=O)NCc4ccccn4)c(=O)c3c2C)cc1,8.5%
3,COc1ccc(OC)c(NC(=O)CN(Cc2ccc(Cl)cc2)S(C)(=O)=O)c1,-5.87%
4,CCOC(=O)[C@H]1[C@H]2COc3cc(OC)ccc3[C@@H]2N2C(=O)N(c3ccc(Br)cc3)C(=O)[C@@]12C,-5.08%
5,COC(=O)c1ccc(CSc2ccc3nnc(-c4ccccc4)n3n2)o1,-7.9%
6,COc1cccc(NC(=O)N(C)C[C@@H]2Oc3ncc(Br)cc3C(=O)N([C@@H](C)CO)C[C@H]2C)c1,-2.37%
7,Cc1ccc(O)c(-c2cc(C(=O)NCc3ccccc3)[nH]n2)c1,-5.25%
8,COCCCNc1nc2c(-c3cccc(C)c3)nnn2c2ccc(Cl)cc12,-3.36%
9,CCN1/C(=C\c2ccc3ccccc3[n+]2CC)Sc2cc(C)ccc21,26.1% (active)
10,CC(=O)Nc1cc(-c2ccccc2F)cn2c(-c3cccc(C(F)(F)F)c3)cnc12,-3.25%
11,CN(C)c1ccc(/C=C2\NC(=S)N(Cc3ccccc3)C2=O)cc1,47.3% (active)
12,Cc1ccccc1N/C(SCc1ccc(Cl)cc1)=C(/C#N)C(N)=O,-7.61%
13,CN(CC(=O)NCCc1ccc(S(N)(=O)=O)cc1)CC(=O)Nc1ccc(Cl)cc1,-1.41%
14,Cc1ccc(NC(=O)CN2C(=O)NC(C)(c3ccc(Cl)cc3)C2=O)c(Br)c1 (stereo not given),17.6% (active)
15,Cc1ccc2nc(/C(C#N)=C\c3ccc(OC(=O)c4cccs4)cc3)[nH]c2c1,21.8% (active)
16,NC(=O)c1ccc(NC(=O)COC(=O)c2c3c(nc4ccccc24)/C(=C\c2ccc4c(c2)OCO4)CCC3)cc1,38.3% (active)
17,COc1cc(OC)cc(C(=O)NC(C(=O)N2CCC2)C(C)C)c1 (stereo not given),-2.4%
18,CCOC1=C2[C@@H](CN(S(=O)(=O)c3ccc(C)cc3)[C@H]2c2ccccc2F)[C@H]2C(=O)N(Cc3ccccc3)C(=O)[C@H]2C1,-5.09%
19,CCc1nc2c(OCCC3CCCCC3)cccn2c1N(C)C(=O)c1ccco1,-9.74%
20,Cc1cc(NC(=O)CSc2nc3c(cc2C#N)CCCCC3)no1,-4.15%
21,CC(NC(=O)CSc1nc2c(cc1C#N)CN(C)CC2)c1ccccc1 (stereo not given),18.6% (active)
22,Cc1ccc(NS(=O)(=O)c2cc3c(cc2Br)NC(=O)CO3)cc1C,21.6% (active)
23,Cc1occc1-c1nnc(SCC(=O)NC2(C#N)CCCC2)n1C,-1.84%

row,SMILES,activation
1,O=C(OCCN=C1NS(=O)(=O)c2ccccc21)c1cccc([N+](=O)[O-])c1,-1.9%
2,Cc1ccc(S(=O)(=O)N(CC(=O)Nc2cccnc2)c2ccc(Br)cc2)cc1,-0.74%
3,COc1ccc(C(=O)NC(=O)CSc2nnc(-c3ccco3)n2-c2ccccc2)cc1,-3.2%
4,Cc1onc(-c2ccccc2)c1C(=O)NNC(=S)NC(=O)c1ccc(F)cc1,70.4% (active)
5,O=C1CCN(CCc2ccccc2)CCN1CCOc1ccccc1,-5.27%
6,O=C(COc1ccc(Cl)cc1)Nc1ccccc1CO,-3.25%
7,Cc1c[n+]([O-])ccc1[N+](=O)[O-],-2.04%
8,O=C(COC(=O)/C=C/c1cn(-c2ccccc2)nc1-c1cccnc1)Nc1ccc(Cl)cc1Cl,-5.6%
9,Cc1ccccc1NC(=S)NC(=O)Cc1ccc(Cl)cc1,29.9% (active)
10,Cc1ccc(O)c(NC(=S)NC(=O)COc2ccc(Br)cc2)c1,33.4% (active)
11,O=S(=O)(c1cccs1)N1CCN(CCOc2ccccc2)CC1,-2.7%
12,COc1ccc(CCCc2nnc(SCc3nc4ccccc4c(=O)[nH]3)n2C)cc1,-15.5%
13,O=C1C(=O)N(CC2COc3ccccc3O2)c2ccccc21 (stereo not given),39.1% (active)
14,CC(C)Cn1c(CCC(=O)O)ccc1-c1cccs1,-4.32%
15,CC(C)(C)OC(=O)NC(Cc1ccccc1)C(=O)NC(CSC1CCCCO1)C(=O)NN (stereo not given),-3.12%
16,Cc1oc2nc(SCC(=O)Nc3ccc(S(N)(=O)=O)cc3)nc(NC(=O)c3ccccc3)c2c1C,-4.87%
17,CN(C)CCNC(=O)c1ccc(Cl)c2cc3ccccc3nc12,-6.82%
18,CCOc1ccccc1NC(=S)NC(=O)CCc1ccccc1,-3.2%
19,CC1CC(C)(C)CC2(C1)NC(=O)N(CC(=O)Nc1nccs1)C2=O (stereo not given),-1.16%
20,COc1ccc(/C=C/C(=O)c2c(O)cc(OC)cc2OC)cc1,-5.79%
21,COc1cccc(C=CC(=O)C=CC=Cc2ccccc2)c1,-0.1%
22,Cc1ccc2oc(=O)ccc2c1,-4.21%
23,Cc1ccc(-n2nc(C)c(/C=N/NC(=O)c3cccs3)c2Cl)cc1,16.7% (active)

row,SMILES,activation
1,CC(C)C[C@H]1CN=C(Nc2ccccc2)N1CC1CCCCC1,-8.04%
2,COC(=O)c1cc(NS(=O)(=O)c2ccc3c(c2)c(=O)n(C)c(=O)n3C)cc(C(=O)OC)c1,-0.41%
3,COC(=O)c1ccc(CNC(=O)C2CCC(=O)N(Cc3cccc(F)c3)C2)cc1 (stereo not given),-0.82%
4,COc1cccc(CNCCc2c[nH]c3ccccc23)c1OCc1ccccc1F,16.5% (active)
5,Cc1c2cnn(CC(=O)NCc3ccccn3)c(=O)c2c(C)n1Cc1ccc(Cl)cc1,26% (active)
6,CCN(CC)c1ccc(S(=O)(=O)N2CCOCC2)cc1NC(=O)CSc1cccc[n+]1[O-],-5.92%
7,CCCCN1CC(COCc2ccccc2)OCCS1(=O)=O (stereo not given),-4.53%
8,CCC(=O)c1ccc(OCC(=O)OCC(=O)N2CCc3ccccc3C2)cc1,-1.8%
9,O=C(N/N=C/c1ccsc1)c1cc(O)cc(O)c1,-1.35%
10,CN(C(=O)CN1C(=O)NC(C)(CCc2ccccc2)C1=O)c1ccccc1 (stereo not given),-0.73%
11,NNC(=O)COc1ccc(C2SCCS2)cc1,-1.63%
12,CC(=O)Nc1cccc(-c2ccnc3c2CC(C)(C(=O)NCc2ccccc2)O3)c1 (stereo not given),-0.77%
13,Cc1nn(-c2ccccc2)c(NC(=O)c2cccs2)c(-c2ccc(Cl)cc2)c1=O,-7.73%
14,Cc1ccc(-c2nnc(C)c(N3CC(C)OC(C)C3)n2)cc1 (stereo not given),-3.38%
15,CCOc1ccc(NC(=O)CC(Cc2ccc(Cl)cc2)C(=O)O)cc1 (stereo not given),-7.97%
16,COc1ccc(NC(=O)C2(C)Cc3c(-c4cccc(NC(C)=O)c4)ccnc3O2)cc1 (stereo not given),-1.09%
17,O=C(Cn1ncc2c3ccccc3n(Cc3ccccc3)c2c1=O)NCc1ccccn1,-0.49%
18,CCN(CC)CCCC(C)n1c2nc(=O)[nH]c(=O)c-2nc2cc(Cl)ccc21 (stereo not given),182% (active)
19,COc1ccc(C(c2nnnn2C2CCCC2)N2CCN(C/C=C/c3ccccc3)CC2)cc1 (stereo not given),-7.67%
20,CC(=O)NC(CC(=O)Nc1nc(-c2ccccc2)c(C(C)=O)s1)c1ccccc1 (stereo not given),-2.65%
21,COc1ccc(NC(=O)Cn2nnc(C(=O)NCCc3ccc(OC)c(OC)c3)c2N)cc1,-1.8%
22,O=C(N=C1SC2CS(=O)(=O)CC2N1Cc1ccccc1)c1ccccc1 (stereo not given),0.69%
23,COc1ccc(C2(C)NC(=O)N(CC(=O)c3ccc4c(c3)OCO4)C2=O)cc1 (stereo not given),10.2%

row,SMILES,activation
1,CC1Cc2ccccc2N1CC(=O)Nc1ccc(S(N)(=O)=O)cc1 (stereo not given),0.2%
2,CCOC(=O)C1CCCN(C(=O)c2cccc3ccccc23)CC1 (stereo not given),-0.09%
3,O=C(Nc1ccc2ccccc2c1)/C(=C\c1ccc2c(c1)OCO2)NC(=O)c1ccco1,-10.2%
4,COc1ccc(CCNc2ncnc3nc[nH]c23)cc1OC,3.98%
5,Cc1cccc(NC(=O)c2ccc3c(=O)n(CC4CCCO4)c(=S)[nH]c3c2)c1 (stereo not given),-0.37%
6,O=C(Cc1ccc(Cl)cc1)NC(=S)Nc1ccccc1O,52.4% (active)
7,Cn1nccc1NC(=O)CC(CC(=O)O)c1ccccc1 (stereo not given),0.28%
8,CC(=O)OC(C)C[N+](C)(C)C (stereo not given),115% (active)
9,O=C(NNC(=S)NC(=O)c1cn(-c2ccccc2)nc1-c1ccccc1)c1ccncc1,16.6% (active)
10,CN1C=CC=C/C1=C1\SC(=S)N(Cc2ccccc2)C1=O,-13.4%
11,COc1cc(OC)cc(C(=O)NCC(=O)OCC(=O)NC(C)CCc2ccccc2)c1 (stereo not given),-5.47%
12,CC(=O)OCCC(C)C,-3.12%
13,COc1ccc(C(=O)CN2C(=O)NC(C)(c3ccc(C)cc3)C2=O)cc1OC (stereo not given),16.2% (active)
14,O=C(c1cnccn1)N1CCN(S(=O)(=O)c2cccc(Cl)c2)CC1,-0.88%
15,COc1ccc(Cl)cc1NC(=O)CN(C)C(=O)CCCc1c[nH]c2ccccc12,-1.46%
16,O=C(NN1CCOCC1)c1cccc(F)c1,-3.15%
17,Cc1ccc(S(=O)(=O)N(Cc2ccc(Cl)cc2)c2ccccc2C(=O)NCc2cccnc2)cc1,-7.63%
18,CCOC(=O)c1nnn2c3ccccc3c(=O)n(C)c12,-1.59%
19,COc1ccc(Nc2nc(N)nc(CSC(=S)N3CCC(C)CC3)n2)cc1,-4.28%
20,CCOc1ccc(Cn2nnc(C(=O)Nc3ccc(OC)cc3OC)c2N)cc1,17.4% (active)
21,COCCNC(=O)C1CCCN(Cc2ccccc2Cl)CC1 (stereo not given),-7.52%
